Experimental findings from PubChem BioAssay AID1347417 (National Center for Advancing Translational Sciences (NCATS), 2020) are described below.

The campaign covered roughly 120,000 compounds. About 5,300 (4.4%) were called active. About 22% were inconclusive and are not listed. This is one part of a sample in which actives are shown more often than they occur. Calls come from the whole dose curve; as a rule, active = well fitted inhibition curve with a large enough effect; inconclusive = small, poorly fitted or top-dose-only effect; inactive = no such curve, though single readings can be large or run the other way.
Potency is the fitted concentration of half-maximal effect.

A short description of the test: qHTS Primary assay for Inhibitors of Plasmodium falciparum Dd2 growth in vitro.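 For activity, negative = inhibition: plate controls were DMSO vehicle for no effect and reference drug for full effect.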 Note: nearly all actives have a fitted effect of over 65% in size. The note with it: P. falciparum Dd2 growth, SYBR Green, 72 h; series mostly up to 28.9 µM; activity, negative = inhibition: at the top concentration. The method in brief: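 Readout: SYBR Green fluorescence, 485 nm excitation, 535 nm emission, after ~16 h lysis at 37C. Before that, Dd2-infected red cells (2.5% hematocrit) grew 72 h with compound, 29 uM top final concentration.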
Background: Quantitative high-throughput screening tests each substance at several concentrations.
For `Cc1ccc(C(=O)N2CC[C@H](CO)[C@H](NC(=O)C3CC3)C2)cn1`, the “activity, negative = inhibition” value was 22.4% (inactive).

Regarding `O=C(NCc1cnn(Cc2ccccc2)c1)c1ccc2oc(-c3cccc(F)c3)nc2c1`, the “activity, negative = inhibition” value was -17.9% (inactive). Take `COc1ccc(-c2cc(CC3(N(Cc4ccc(CO)o4)Cc4ccc(CO)o4)COC3)no2)cc1`: the molecule was classed as inactive. In the case of `CCOC(=O)c1c(NC(=O)c2ccc(S(=O)(=O)N3CCCC(C)C3)cc2)sc2c1CCN(C(C)C)C2` (stereo not drawn), the Potency is 7.94 µM (active). For `CCOC(=O)c1c(NC(=O)c2ccc(S(=O)(=O)N(CC)CC)cc2)sc2c1CCCCC2`, the “activity, negative = inhibition” value is -18.8% (inactive). Turning to `CCOC(=O)c1c(NC(=O)/C=C/c2ccc(OC)cc2)sc2c1CCC(C)C2` (stereo not drawn), the “activity, negative = inhibition” value was 38.9% (inactive). Same read-out and setting: the same measure for `Clc1ccc(CN2CCC3(CC2)CC(c2ccccc2)=NO3)cc1`: -16.7% (inactive); for `Cc1ccc(NC(=O)N2CCc3[nH]c4ccc(F)cc4c3C2)cc1C`: -6.52% (inactive).

Regarding `COc1ccccc1-n1cc(C(=O)N2CCc3c(Cl)cccc3C2)cn1`, the “activity, negative = inhibition” value was -17.5% (inactive).

Regarding `COC[C@@H]1CN(C(=O)COc2cccc(C)c2)C[C@H]1c1nc(C)no1`, the “activity, negative = inhibition” value was -10.3% (inactive). The same measure, in the same setting: the same measure for `Cc1ccccc1CNC(=O)c1ccc(NC(=O)N2CCCCc3ccccc32)cc1`: 48% (inactive). As to `CC[C@H]1CN(C(=O)Nc2ccccc2)CC[C@H]1CC(=O)Nc1ccccc1`, the “outcome” value was “inactive [at 44.1 µM]”. Regarding `CCOC(=O)C1CCN(C(=O)c2cccc3c2CCN3C(=O)Nc2ccccc2)CC1`, the Potency is 11.2 µM (active). For the molecule `COCc1cc(CC2(NCC(C)(C)C)COC2)no1`, the “activity, negative = inhibition” value is -17.5% [at 44.1 µM] (inactive). Same read-out and setting: with `CC(=O)N[C@@H]1Cc2ccccc2[C@H]1n1ccnc1-c1cc2n(n1)CCNC2` the figure was -0.272% (inactive).

For the molecule `Cc1ccc(N2CCN(C(=O)c3ccc4c(c3)N(C)C3CCCCCN3C4=O)CC2)cc1` (stereo not drawn), the result was inactive. On to `Cc1nc2c(c(-c3ccc(O)cc3)n1)CN(C(=O)c1ccccc1C)CCC2`, for which the “activity, negative = inhibition” value is -25% (inactive). With `O=C(Nc1ccccc1)N1CCc2nc(-c3ccccc3)nc(-c3ccc(Cl)cc3)c2C1`, the Potency was 10 µM (active). Regarding `COc1ccc(-c2cc3nc4c(c(=O)n3[nH]2)CN(C(=O)c2ccc(C)nc2)CC4)cc1`, the activity, negative = inhibition is -16.8% [at 5.79 µM] (inactive).

Regarding `CC(=O)N1CCc2nc(C3CC3)nc(-c3ccc(Cl)cc3)c2C1`, the “activity, negative = inhibition” value was -17.7% [at 44.1 µM] (inactive).

Turning to `COc1ccc(-c2nc(-c3ccccc3)nc3c2CN(C(=O)c2ccc(C)cc2)CC3)cc1`, the Potency is 11.2 µM (active). Consider `CC(C)c1nc2c(c(-c3ccc(O)cc3)n1)CN(C(=O)Nc1ccccc1)CC2`, for which the molecule was classed as inactive. Still for that read-out and setting: the same measure for `Cc1ccc(F)c(OCC(=O)c2ccc3c(c2)N(CCCC(=O)NCC2CCCO2)C(=O)CO3)c1` (stereo not drawn): “inactive”. Consider `O=C(Cc1ccc(Oc2ccccc2)cc1)N1CC(COc2ccccc2)C2(C1)CN(C(=O)c1cn[nH]c1)C2` (stereo not drawn), for which the “activity, negative = inhibition” value is -2.51% (inactive).

For the molecule `O=C(CC1COCCN1)NCCc1nc(-c2ccccn2)no1` (stereo not drawn), the “activity, negative = inhibition” value was 2.23% (inactive). For `O=C(NC[C@H]1OC[C@@H](NC2CCOCC2)[C@@H]1O)C1CCCC1`, the “outcome” value was “inactive [at 44.1 µM]”. As for `O=C(NCCCN1CCOCC1)C1CCN(C(=O)N2CC3CC(C2)[C@H]2CCCC(=O)N2C3)CC1` (stereo partly drawn), the “activity, negative = inhibition” value was -15.4% (inactive). Same read-out and setting: the same measure for `Clc1ccccc1C1(c2ccnc(NCCn3cccn3)n2)CCNCC1`: -4.47% (inactive); for `COc1ccc(N2CCC(NC(=O)c3ccc4[nH]ccc4c3)C2=O)cc1` (stereo not drawn): -7.21% (inactive). On the same count and under the same terms, the same measure for `COc1ccc(C2=NOC3(CCCN([S+](=O)([O-])c4ccccc4)C3)C2)cc1` (stereo not drawn): 0.512% (inactive); for `COc1cccc([S+](=O)([O-])N2CCCC3(CC(c4cccc(C(F)(F)F)c4)=NO3)C2)c1` (stereo not drawn): 1.81% (inactive). As to `COc1ccc(-c2nc(C3CC3)nc3c2CCN([S+](=O)([O-])c2ccccc2)CC3)cc1`, the Potency was 7.94 µM (active). Regarding `COc1ccc(-c2nc(C)nc3c2CN([S+](=O)([O-])c2onc(C)c2C)CC3)cc1`, the result was inactive. With `COc1ccc(-c2nc(C(C)C)nc3c2CCN(C(=O)Cc2ccccn2)CC3)cc1`, the “activity, negative = inhibition” value was -16.1% (inactive).

As for `COc1ccc(-c2nc(C(C)C)nc3c2CCN([S+](=O)([O-])c2cccc(C(F)(F)F)c2)CC3)cc1`, the Potency was 7.08 µM (active). Take `CNC(=O)CCC[C@H]1NC[C@@H]2CCCN3CCC[C@H]1[C@H]23`: the “activity, negative = inhibition” value was 5.79% (inactive). On the same count and under the same terms, with `CCNC(=O)[C@@H]1C[C@H](N)CN1C(=O)[C@@H](C)c1ccc2cc(OC)ccc2c1` the figure was -4.1% (inactive); with `COc1ccccc1N1CCN(C(=O)c2ccccc2-c2ncc[nH]2)CC1=O`, 5.23% (inactive). The same measure, in the same setting: with `Cc1nn(CC(=O)O)c(=O)c2nc(C(C)C)sc12` the figure was 37% (inactive); with `O=C(NC1CCCN(c2cc(-c3ccc(Cl)cc3)[nH]n2)C1)c1ccncc1` (stereo not drawn), -9.77% (inactive); with `CCc1ccccc1NC(=O)c1cnn(-c2ccc(F)cc2)c1C1CCNCC1`, -14% (inactive). In the case of `Cc1ccc(NC(=O)c2cc3n(n2)CC(c2ccc4c(c2)OCO4)OC3)cc1C` (stereo not drawn), the “activity, negative = inhibition” value was -22.5% (inactive).

`CC(C)(C)OC(=O)N1CCC(c2c(C(=O)Nc3ccc4c(c3)OCO4)cnn2-c2ccccc2)CC1`: the Potency is 5.01 µM (active). Still for that read-out and setting: the same measure for `COC(=O)c1ccc(NC(=O)c2cnn(-c3ccc(Cl)cc3)c2C2CCN(C(=O)OC(C)(C)C)CC2)cc1`: 7.94 µM (active).

As to `COC(=O)c1ccc(NC(=O)c2cccc3c2C(=O)N(C2CCCCC2)C3)cc1`, the “activity, negative = inhibition” value is 16.6% (inactive). As for `COC(=O)c1ccc(NC(=O)c2cc(S(=O)(=O)N3CCC(C)CC3)cn2C)cc1`, the “activity, negative = inhibition” value is 13.3% (inactive).

Consider `COC[C@@H]1[C@H](NC(=O)C2CCN(C(=O)c3ccncc3)CC2)[C@@H]2CCO[C@H]12`, for which the “activity, negative = inhibition” value was -6.77% (inactive).

Take `Cn1cc(CNC(=O)C[C@@H]2C[C@H]3O[C@H](CNC4Cc5ccccc5C4)[C@@H](O)[C@H]3O2)cn1`: the “activity, negative = inhibition” value was 20.1% [at 44.1 µM] (inactive). Take `Cc1ccc(Cl)cc1N1CCN(C(=O)c2cccn3c(=O)c4cc(Cl)ccc4nc23)CC1`: the “activity, negative = inhibition” value is 8.94% (inactive). For `CCc1nc2ccc(C(=O)N3CCN(c4cccc(Cl)c4)CC3)cc2nc1CC`, the “activity, negative = inhibition” value was -17.5% (inactive). In the case of `CCc1nc2ccc(C(=O)N3CCN(c4cc(Cl)ccc4C)CC3)cc2nc1CC`, the Potency is 11.2 µM (active). Regarding `N#Cc1cccc(C(=O)NC2CCN(c3cc(-c4ccc(Cl)cc4)[nH]n3)C2)c1` (stereo not drawn), the “activity, negative = inhibition” value is -18.8% (inactive).

With `O=C1CN(Cc2cc3cc4c(cc3[nH]c2=O)OCO4)CCCN1`, the “activity, negative = inhibition” value is -6.4% (inactive).
